# Screening results (PubChem BioAssay)
# A selection: hits, their analogues and other compounds. The true share with any hit is near 12%.
# HP1b chromo inh – HTS for Inhibitors of HP1-beta Chromodomain Interactions with Methylated Histone Tails. AlphaScreen HP1-beta / biotin-H3K9me3 peptide binding. Potency, µM (doses to about 114 µM), for inactives: top-dose activity change, negative = inhibition, most hits filed as inhibitors. hit rate 0.56% among 390,000; further: nearly all actives have a fitted effect of over 70% in size
# Target sequence (P83916 whole entry, looked up): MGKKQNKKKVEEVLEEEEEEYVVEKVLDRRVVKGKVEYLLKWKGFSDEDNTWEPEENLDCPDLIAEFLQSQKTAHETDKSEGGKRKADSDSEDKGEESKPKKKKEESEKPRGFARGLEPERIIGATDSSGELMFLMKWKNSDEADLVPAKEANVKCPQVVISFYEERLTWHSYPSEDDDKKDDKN
#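 Compound inhibition of the preformed complex between 50 nM HP1-beta and 50 nM biotinylated H3K9me3 peptide was read by AlphaScreen. Buffer was PBS pH 7.4 with 0.01% Tween-20. Incubations ran 30 min at room temperature, with 10 ug/mL donor/acceptor beads.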
# L3MBTL1 block – qHTS Assay for the Inhibitors of L3MBTL1; hit rate 0.66% among 230,000; Lethal(3)malignant brain tumor-like protein 1 (Homo sapiens), Q9Y468; AlphaScreen L3MBTL1–H3K9me1 peptide binding; Potency, µM (highest dose often 57.1 µM), for inactives: at the highest dose activity, negative = inhibition, actives largely listed as inhibitors; further: on the % scale 0 is the no-effect control and ±100 the full control effect; nearly all actives have a fitted effect of over 60% in size
#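 AlphaScreen proximity signal between nickel-chelate acceptor and streptavidin donor beads (final 10 ug/mL) reports binding of 50 nM L3MBTL1 to 75 nM biotin-H3 K9me1 peptide; complex incubated with compounds 30 min at room temperature; cefsulodin titration as control.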
# G9a inh – qHTS Assay for Inhibitors of Histone Lysine Methyltransferase G9a | G9a H3K9 monomethylation, AlphaScreen, 2 h | Potency, µM (top dose mostly 102 µM), for the others: at the highest dose activity, negative = inhibition, most hits filed as inhibitors | hit rate 8.8% among 350,000 | AID 504332, 2011; further: on the % scale 0 is the no-effect control and ±100 the full control effect; nearly all actives have a fitted effect of over 75% in size
# Target sequence (Q96KQ7 913-1193 limits assumed): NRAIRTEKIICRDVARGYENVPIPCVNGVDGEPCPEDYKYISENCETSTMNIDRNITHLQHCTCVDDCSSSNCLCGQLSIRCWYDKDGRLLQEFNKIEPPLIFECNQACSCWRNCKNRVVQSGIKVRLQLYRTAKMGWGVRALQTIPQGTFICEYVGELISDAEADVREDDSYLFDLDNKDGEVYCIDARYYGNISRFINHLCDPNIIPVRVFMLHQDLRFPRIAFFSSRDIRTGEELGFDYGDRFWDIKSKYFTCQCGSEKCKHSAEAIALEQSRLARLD
#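 AlphaScreen detection with an anti-monomethyl H3K9 antibody quantified product after a 2 h room-temperature reaction containing 500 nM biotinylated H3K9 peptide, 20 µM SAM and 20 nM enzyme, which had been preincubated 15 min with compound.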
# Sfp inh – qHTS Assay for Inhibitors of Bacillus subtilis Sfp phosphopantetheinyl transferase (PPTase); 4'-phosphopantetheinyl transferase ffp (Bacillus subtilis), Q9F4F7; Potency, µM, for the others: largest response in the series, negative = inhibition, actives largely listed as inhibitors; Biochemical Sfp PPTase activity, qHTS; hit rate 3.5% among 310,000;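 further: the enzyme is Sfp with the accession as filed and its product quenches rhodamine fluorescence; 0% = enzyme reaction without inhibitor and -100% = no enzyme wells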
#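 Fluorescence-quenching assay with 15 nM Sfp, 5 uM rhodamine-CoA and 12.5 uM BHQ-2-labelled ybbR peptide in pH 7.6 Hepes/MgCl2 buffer. Enzyme was pre-incubated with compound for 15 min at room temperature. Rate was taken from the 30-min fluorescence change (525/598 nm).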
# BAZ2B block – qHTS Assay for Inhibitors of BAZ2B; hit rate 4.4% among 360,000; Potency, µM (highest dose often 114 µM), for the others: top-dose activity change, negative = inhibition, actives largely listed as inhibitors; Bromodomain adjacent to zinc finger domain protein 2B (Homo sapiens), Q9UIF8; AlphaScreen BAZ2B-H3K14Ac peptide displacement; further: on the % scale 0 is the no-effect control and ±100 the full control effect; nearly all actives have a fitted effect of over 60% in size
#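 Protein-peptide AlphaScreen: BAZ2B 50 nM, b-H3K14Ac 50 nM, 1x PBS pH 7.4 + 0.01% Tween-20. Preincubation 30 min RT; cpd 30 min RT (top 110 uM); beads 20 min RT, light-protected.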
# JMJD2A Tudor inh – qHTS Assay for Inhibitors of JMJD2A-Tudor Domain; AlphaScreen JMJD2A-Tudor / H3K4me3 peptide binding; hit rate 4.4% among 390,000; Potency, µM (doses to about 114 µM), without a hit: at the top dose activity change, negative = inhibition, usual class: inhibitors; further: on the % scale 0 is the no-effect control and ±100 the full control effect; nearly all actives have a fitted effect of over 50% in size
# * = called active by the depositor; ? = inconclusive; . = not tested or not shown; [ ] = dose if it differs, or a comment. The call rests on the fitted dose curve; in most records, active means well fitted curve in the direction sought with a large enough effect; inconclusive means small, poorly fitted or top-dose-only effect, or another doubt; inactive means no such curve, though single readings can be large; an effect the other way counts as inactive or inconclusive. Potency means the concentration at half of the fitted maximal effect.
SMILES,HP1b chromo inh,L3MBTL1 block,G9a inh,Sfp inh,BAZ2B block,JMJD2A Tudor inh
COc1ccccc1NC(=O)CC(NC1CCCCC1)C(=O)O (stereo not given),11.5%,7.7%,50.1µM*,-0.9%,-23.0%,-3.4%
CCc1ccc([C@@H]2CC=C(C(=O)O)[C@H](c3ccc(C(C)(C)C)cc3)N2S(=O)(=O)c2ccc(C)cc2)cc1,11.4%,-11.7%,.,.,.,?
CCOc1cccc2cc(C(N)=O)c(=N)oc12,27.6%[57 µM],3.8%,31.6µM*,18.0%,-4.4%,-3.0%
O=C1N/C(=C/c2cccn2-c2ccc(F)cc2)C(=O)N1Cc1ccccc1,9.9%,.,-30.2%[59 µM],-8.1%,-8.6%,-22.2%
O=C(NCC1CCCO1)c1nn2c(C(F)(F)F)cc(-c3ccc(Br)o3)nc2c1Br (stereo not given),-3.0%,.,50.1µM*,50.1µM*,2.2%,-4.9%
COc1cc(/C=C/C(=O)Nc2nnc(C(C)(C)C)s2)cc(OC)c1OC,?,4.7%,4.47µM*,50.1µM*,12.8%,-23.9%
Cc1c(NC(=O)Nc2ccc(F)cc2)c(=O)n(-c2ccccc2)n1C,27.6%,.,-21.6%[2.33 µM],12.8%,-4.6%,-9.2%
Cc1c(C)n(CC(O)CN(CCO)CCO)c2ccccc12 (stereo not given),0.7%,.,-12.2%[59 µM],11.2%,-32.2%,?
COc1cc(C(=S)N2CCOCC2)ccc1OC(=O)c1cc(OC)c(OC)c(OC)c1,-16.3%,.,14.1µM*,50.1µM*,-28.5%,-32.2%
COc1cc(CNc2ccc(N3CCOCC3)cc2)ccc1OCC(=O)NC(C)(C)C,-17.3%,-10.1%,.,-8.5%,-13.6%,?
COc1ccc(OCC2CCNCC2)cc1,30.3%,.,50.1µM*,5.1%,-22.5%,-20.3%
N#C/C(=C(/O)C(Cl)(Cl)Cl)c1nc2ccccc2[nH]1,22.1%[57 µM],7.7%,5.3%,26.2%,-15.6%,50.1µM*
Cc1cc(C)c(N=C2CCCN2Cc2ccccc2)c(C#N)c1,93.9%,36.6%,13.9%[59 µM],8.7%,42.6%,54.0%
O=C(Cn1c(-c2cccs2)cc2cc(F)ccc21)NCCCN1CCN(c2ccccc2F)CC1,41.9%,.,?,.,-13.0%,-27.4%
CCOC(=O)Cc1csc(N/N=C/c2ccccc2)n1,26.2%,-4.1%,14.4%[59 µM],-14.6%,-11.9%,-25.2%
O=C1ON=C(c2cccc([N+](=O)[O-])c2)/C1=C/c1ccc(O)cc1,-13.6%,-27.2%,22.4µM*,-60.9%,?,-3.0%[11.4 µM]
CC(=C1C(=O)c2ccccc2C1=O)N1CCN(c2ccc(F)cc2)CC1,29.3%,-8.7%,50.1µM*,5.5%,-17.1%,-13.3%
O=c1[nH]c2ccc(Cl)cc2c(O)c1Cc1ccccc1,29.2%,-8.1%,-11.3%,50.1µM*,-13.0%,-12.0%[11.4 µM]
CCOC(=O)c1c(NC(=S)NC)sc2c1CC(C)(C)SC2,20.2%,10.5%,?,20µM*,-6.2%,-20.3%
N#C/C(=N\O)c1nc2ccccc2[nH]1,14.9%,-6.1%,8.7%,?,?,56.2µM*
Cc1cc(-c2nnc(-c3ccccc3)c(-c3ccccc3)n2)c(C)o1,-20.5%,-10.8%,15.8µM*,14.1µM*,?,?
Cc1ccc(F)cc1NC(=O)CCc1c(C)nn(-c2ccc(N3CCCC3)nn2)c1C,55.6%,.,5.1%[59 µM],.,-15.0%,-14.7%
CCCS(=O)(=O)N1CCN(S(=O)(=O)c2ccc(F)cc2)CC1,32.8%,?,10.3%[59 µM],5.8%,12.5%,-7.6%
COC(=O)C1(C(=O)OC)C/C=C\Cc2ccccc2[C@@H]1C[N+](=O)[O-],.,.,.,-16.2%,.,.
COc1ccc(NC(=O)CSc2nnc(NC(=O)C3CC3)s2)cc1OC,24.9%,.,33.2%,2.8%,-4.8%,-1.5%
SMILES,HP1b chromo inh,L3MBTL1 block,G9a inh,Sfp inh,BAZ2B block,JMJD2A Tudor inh
Cc1ccc(/C=N/N2C(=O)C3C(C2=O)C2C=CC3C23CC3)o1 (stereo not given),15.6%,2.3%,-3.7%[59 µM],-5.8%,-2.7%,-6.6%
CCOC(=O)c1c(NC(=O)CN2CCN(C(=O)c3ccco3)CC2)sc(C)c1C,0.5%,.,12.4%,-0.1%,-24.7%,-29.9%
Cc1ccccc1/C=C1\SC(=S)N(/N=C/c2cc([N+](=O)[O-])ccc2O)C1=O,-21.7%,.,44.7µM*,-13.6%,22.4µM*,?
COc1ccc(C2CC(c3cccs3)=NN2S(C)(=O)=O)cc1OC (stereo not given),16.8%,0.5%,.,13.4%,-9.4%,3.4%
C=CCN(CC=C)C(=S)NC(=O)/C=C/c1ccccc1,?,0.1%,17.0%[59 µM],3.4%,5.9%,22.4µM*
O=C(CC(Nc1cccc(Cl)c1Cl)C(=O)O)c1ccccc1 (stereo not given),49.7%,0.6%,28.2µM*,8.91µM*,-38.3%,-2.3%
CCCCCC(=O)Nc1cc(S(=O)(=O)N2CCCCC2)ccc1N1CCCCC1,3.9%,.,.,.,.,-2.1%
Cc1ccccc1NS(=O)(=O)c1ccc(Br)s1,52.6%,.,-43.6%[59 µM],.,6.4%,-5.5%
COc1cccc(N2CC(NC(=O)Cc3cccs3)CC2=O)c1 (stereo not given),6.9%,.,-1.2%[59 µM],.,0.0%,-18.8%
CC(C)n1c(O)c(N=NC(=O)Cc2csc(N3CCOCC3)n2)c2ccccc21,19.1%,-11.5%,?,-2.3%,39.8µM*,-25.2%
COc1ccccc1CNC(=O)c1c(N)n(CCCN2CCOCC2)c2nc3ccccc3nc12,96.1%,33.6%,6.3%[59 µM],56.2µM*,6.0%,10.1%
O=C(CSc1nnc(-c2cccs2)n1Cc1ccco1)Nc1ccc2c(c1)OCO2,15.9%,?,-40.8%[12.7 µM],?,?,-32.3%
CC1=NN(c2ccccc2)C(=O)C1C(=O)c1ccc(Cl)cc1 (stereo not given),76.9%,-0.5%,39.8µM*,11.0%,-28.2%,-12.1%
CC1CC(C)(C)CC2(C1)NC(=O)N(CC(=O)N1CCN(S(=O)(=O)c3cccs3)CC1)C2=O (stereo not given),38.9%,-6.9%,-13.3%[59 µM],.,4.3%,-15.5%
O=Cc1cccn1-c1ccccc1,17.8%,.,0.1%[59 µM],-10.4%,-2.9%,-16.3%
COc1ccc(CNCc2ccc(F)cc2)c(OC)c1,30.1%,1.6%,14.7%,7.0%,-21.0%,-17.1%
CCOC(=O)c1ccccc1NC(=O)COC(=O)C1CC(=O)N(c2ccc3c(c2)OCCO3)C1 (stereo not given),17.3%,8.1%,?,.,-3.0%,-30.4%
Nc1nc2[nH]cc(CCc3ccc(C(=O)NC(CCC(=O)O)C(=O)O)cc3)c2c(=O)[nH]1 (stereo not given),.,.,-15.1%[12.7 µM],11.0%,.,.
Cc1c(N)cc(N)cc1C(=O)O,0.6%,.,79.4µM*,-20.3%,-35.2%,-11.7%
CCN1CCN(c2ccc(S(=O)(=O)N3CCCCC3)cc2NC(=O)/C=C/c2ccc([N+](=O)[O-])cc2)CC1,?,-2.9%,17.8µM*,.,?,?
O=C(CN1CCN(C2CCCCC2)CC1)NCCC1=CCCCC1,?,-1.0%,.,79.4µM*,50.1µM*,12.6µM*
